Unmarked numbers belong to inactive results.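 How the source made its calls: active = AUC reduced over 20% with Padj below 0.05 in at least 2 of 3 replicates; inactive = otherwise.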
Legend:
[1] = test system: Roseburia intestinalis; test: growth AUC relative to DMSO control (median of replicates) (fraction); higher = more growth (less inhibition), active = hit call of the paper; conditions: 20 µM; 24 h
Summary of the method: (§1)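 Gut bacterial monocultures were grown anaerobically at 37 °C in mGAM from a starting OD600 of 0.05 with 20 µM compound (1% DMSO), in round-bottom 96-well plates under pierced gas-permeable seals, and OD600 was read hourly for 24 h. With the minimum OD set to 0, area under the growth curve was normalised to the plate median of solvent-only wells, or to row and column medians on the industrial chemical plate. Each value is the median of three biological replicates grown on separate days.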

[2] = test system: Streptococcus salivarius; test: as above; conditions: 20 µM; 24 h
Summary of the method: as §1

Compound	growth AUC [1]	growth AUC [2]
CC(C)N(Cc1ccccc1)C(=O)C(C)(C)C	0.898	0.961
CN(C)C(=O)Nc1cccc(C(F)(F)F)c1	0.979	0.991
CC(C)[C@@H](Nc1ccc(C(F)(F)F)cc1Cl)C(=O)OC(C#N)c1cccc(Oc2ccccc2)c1 (stereo not given in full)	0.961	1.01
CNC1=C(c2cccc(C(F)(F)F)c2)C(=O)C(c2ccccc2)O1 (stereo not given)	1.04	0.988
C/C(=N\NC(=O)Nc1cc(F)cc(F)c1)c1ncccc1C(=O)[O-].[Na+]	1.06	0.988
CN1COCN(Cc2cnc(Cl)s2)/C1=N/[N+](=O)[O-]	0.952	1.02
ClC1(Cl)C2(Cl)C3(Cl)C4(Cl)C(Cl)(Cl)C5(Cl)C3(Cl)C1(Cl)C5(Cl)C24Cl (stereo not given)	0.958	0.922
O=C(O)C(F)(F)C(F)(F)C(F)(F)C(F)(F)C(F)(F)C(F)(F)C(F)(F)C(F)(F)C(F)(F)F	0.96	0.942
CNC(=O)Oc1ccccc1OC(C)C	1.01	0.98
CCOc1cc(OP(=S)(OC)OC)nc(CC)n1	0.98	0.983
CNC(=O)/C(=N\OC)c1ccccc1Oc1ccccc1	0.995	0.999
O=C(NCCc1ncc(C(F)(F)F)cc1Cl)c1ccccc1C(F)(F)F	0.987	1.01
Clc1nc(Cl)nc(Nc2ccccc2Cl)n1	1.04	1.03
Cc1ccccc1C(=O)Nc1cccc(OC(C)C)c1	1.01	0.988
CCSC(=O)N1CCCCCC1	1	1.01
CCCCC(O)(Cn1cncn1)c1ccc(Cl)cc1Cl (stereo not given)	1	0.991
Cc1c(COC(=O)[C@@H]2[C@H](/C=C(\Cl)C(F)(F)F)C2(C)C)cccc1-c1ccccc1	0.924	0.949
Clc1ccc(C2(Cn3cncn3)OCCO2)c(Cl)c1	0.948	0.915
CC1(C)C(C(=O)OC(C#N)c2cccc(Oc3ccccc3)c2)C1(C)C (stereo not given)	0.929	0.957
OC[C@@H](O)[C@H]1O[C@@H]2O[C@H](C(Cl)(Cl)Cl)O[C@@H]2[C@H]1O (mixture of isomers)	0.967	1.01
CCC(=O)Nc1ccc(Cl)c(Cl)c1	0.917	0.973
CNC(=O)Oc1cccc2ccccc12	0.973	1.03
CCNc1nc(NC(C)C(C)C)nc(SC)n1 (stereo not given)	1.04	0.97
CCC(C)c1cc([N+](=O)[O-])cc([N+](=O)[O-])c1O (stereo not given)	0.887	0.938
COC[C@H](C)N(C(=O)CCl)c1c(C)csc1C	0.966	1.04

Compound	growth AUC [1]	growth AUC [2]
CCCN(CCC)c1c([N+](=O)[O-])cc(S(C)(=O)=O)cc1[N+](=O)[O-]	0.894	0.966
CCCSP(=O)(OCC)SCCC	1	0.984
O=[N+]([O-])c1c(Cl)c(Cl)cc(Cl)c1Cl	1.06	1
CNC(=O)/C=C(\C)OP(=O)(OC)OC	1.07	1.04
COC(=O)c1sccc1S(=O)(=O)NC(=O)Nc1nc(C)nc(OC)n1	0.947	0.859
Oc1ccccc1Cl	0.965	1.01
Cc1nc(N(C)C=O)nc(OC(=O)N(C)C)c1C	0.964	0.999
CN(C)C(=S)SSC(=S)N(C)C	0.822	0.956
COP(=S)(OC)Oc1cc(Cl)c(Br)cc1Cl	1.03	0.995
CCOP(=S)(OCC)Oc1nc(Cl)c(Cl)cc1Cl	1.01	1.06
COCC(=O)N(c1c(C)cccc1C)C(C)C(=O)OC (stereo not given)	1.01	0.986
CC(C)N(C(=O)SCC(Cl)=C(Cl)Cl)C(C)C	1.01	0.996
CN(C(=O)COc1nc2ccccc2s1)c1ccccc1	1.08	1
Nc1c(Cl)c(F)nc(OCC(=O)O)c1Cl	1	1
Cc1ccc(NC(=O)N(C)C)cc1Cl	1.02	1.02
CCCCOC(=O)c1ccccc1C(=O)OCCCC	0.953	1.02
CCOP(=O)(Sc1ccccc1)Sc1ccccc1	0.946	0.948
CCCCN(CCCC)SN(C)C(=O)Oc1cccc2c1OC(C)(C)C2	0.942	1
CC/C(=N\OC/C=C/Cl)C1=C(O)CC(C2CCOCC2)CC1=O (stereo not given)	1.02	0.994
CCN(CC)C(=O)C(C)Oc1cccc2ccccc12 (stereo not given)	1.08	0.959
COc1ccc(C(c2ccc(OC)cc2)C(Cl)(Cl)Cl)cc1	0.987	0.992
Cc1ccc(-c2c(Cl)nc(C#N)n2S(=O)(=O)N(C)C)cc1	0.995	0.956
O=[N+]([O-])c1cc(Cl)ccc1Cl	0.931	0.981
C1=Cc2cccc3cccc1c23	0.987	0.98
CNC(=O)Oc1cc(C)c(SC)c(C)c1	0.928	0.968

Compound	growth AUC [1]	growth AUC [2]
COC(=O)COc1cc(Cl)c(Cl)cc1Cl	0.996	1.01
COCC(C)N(C(=O)CCl)c1c(C)csc1C (stereo not given)	0.988	0.868
CC(C)(C)C(O)C(Cc1ccc(Cl)cc1Cl)n1cncn1 (mixture of isomers)	0.918	0.974
Clc1cccc(Cl)c1Cl	0.972	1.06
CCCN(CC1CC1)c1c([N+](=O)[O-])cc(C(F)(F)F)cc1[N+](=O)[O-]	1.06	1.03
CCOP(=O)(OCC)OP(=O)(OCC)OCC	0.969	1.03
O=C1C=CC(=O)C=C1	1.08	0.979
COc1cc(OC)nc(NC(=O)NS(=O)(=O)c2ncccc2C(F)(F)F)n1	1	1.01
Clc1cc(Cl)c(Cl)c(Cl)c1	0.91	0.968
CC[C@H](C)[C@H]1O[C@]2(C=C[C@@H]1C)C[C@@H]1C[C@@H](C/C=C(\C)[C@@H](O[C@H]3C[C@H](OC)[C@@H](O[C@H]4C[C@H](OC)[C@@H](NC)[C@H](C)O4)[C@H](C)O3)[C@@H](C)/C=C/C=C3\CO[C@@H]4[C@H](O)C(C)=C[C@@H](C(=O)O1)[C@]34O)O2.O=C(O)c1ccccc1	0.0307 (active)	0.798 (active)
Cc1c(F)c(F)c(COC(=O)[C@@H]2[C@H](/C=C(\Cl)C(F)(F)F)C2(C)C)c(F)c1F (mixture of isomers)	0.986	0.993
CCSCCSP(=S)(OC)OC	1.03	1.02
OC(c1ccc(Cl)cc1)(c1ccc(Cl)cc1)C(Cl)(Cl)Cl	0.891	0.874
CCOc1ccccc1OS(=O)(=O)NC(=O)Nc1nc(OC)cc(OC)n1	0.92	0.966
CCCN(CCC)c1c([N+](=O)[O-])cc(C(C)C)cc1[N+](=O)[O-]	1.01	0.99
C#CCN1C(=O)COc2cc(F)c(N3C(=O)C4=C(CCCC4)C3=O)cc21	0.965	0.974
ClC(Cl)=C(c1ccc(Cl)cc1)c1ccc(Cl)cc1	0.945	0.965
COP(=S)(OC)Oc1nc(Cl)c(Cl)cc1Cl	1	1.02
CCS(=O)(=O)c1nc2ccccn2c1S(=O)(=O)NC(=O)Nc1nc(OC)cc(OC)n1	1.01	1.03
CC(C)N1C(=O)c2ccccc2NS1(=O)=O	1	0.978
CCOP(=S)(OCC)SCCSCC	1.02	1.01
CC(C)OC(=O)C(C(=O)OC(C)C)=C1SCCS1	1.06	1.02
CCOP(=S)(Oc1ccc([N+](=O)[O-])cc1)c1ccccc1 (stereo not given)	1.04	1.04
CCOC(=O)CCN(Cc1ccccc1)SN(C)C(=O)O/N=C(/C)SC	0.987	0.976
CNC(=O)Oc1cccc(N=CN(C)C)c1.Cl	0.992	1.02

Source: the supplement of paper PMC12669032
